# Test results as given in the supplement of paper PMC8728848.
# The full list was thinned out, with the strongest signals kept by preference.
# B1: SP15308A-bot-339-19-339 (Bacteroides ovatus) (protein)
# chain: ACNNEWEDEQYEQYISFKSPIPAGGEGVTDIYVRYKEDGKVTYRLPIVVSGSTTNTLDREVHIAVDKDTLETLNIERFSIHRPGLWYTALEEDKYDFPKTVHISAGSSVEQLNIDFNLQGIDMLEKWVLPLTIVDDPSYNYKSHPRKNYAKALLRVIPFNNYSGSYTSSAMKVYTYINGKPDTNARTANKRTGYVINDNTVFFYAGLISEDLDKEVREKYKINVHFNEDGTLHMEQGDPTNKMKFELIGTPTYSKTSVMDATRPYLERRYVQIMFEYDFEDFSYGGNGVDVIPIKYKVEGSMTLQRNINTQIPDEDQQIEW
# Assays:
# Assay in all cases: glycan array binding signal (z-score within array); higher = stronger binding
# Conditions in all cases: glycan notation: IUPAC condensed, linker removed
# [1] = molecular target: Fuc(a1-2)Gal(b1-3)GlcNAc(b1-2)Man(a1-3)[Fuc(a1-2)Gal(b1-3)GlcNAc(b1-2)Man(a1-6)]Man(b1-4)GlcNAc(b1-4)[Fuc(a1-6)]GlcNAc
# Procedure, shortened: (§1)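 From the Consortium for Functional Glycomics database, 3228 arrays were curated, keeping only those whose protein sequence was available. Binding is given as a within-array Z-score averaged across arrays sharing a protein sequence and across linkers. Negative Z-scores can be read as non-binding.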
# [2] = molecular target: Fuc(a1-2)Gal(b1-3)GlcNAc(b1-3)[Gal(b1-4)GlcNAc(b1-6)]Gal(b1-4)Glc
# Procedure, shortened: as §1
# [3] = molecular target: Fuc(a1-2)[Gal(a1-3)]Gal(b1-4)GlcNAc(b1-3)[Fuc(a1-2)[Gal(a1-3)]Gal(b1-4)GlcNAc(b1-6)]GalNAc
# Procedure, shortened: as §1
# [4] = molecular target: Fuc(a1-2)[GalNAc(a1-3)]Gal(b1-3)GlcNAc(b1-3)GalNAc
# Procedure, shortened: as §1
# [5] = molecular target: Fuc(a1-2)[GalNAc(a1-3)]Gal(b1-4)GlcNAc(b1-3)Gal(b1-4)GlcNAc(b1-3)Gal(b1-4)GlcNAc
# Procedure, shortened: as §1
# [6] = molecular target: Fuc(a1-3)[Gal(b1-4)]GlcNAc(b1-2)Man
# Procedure, shortened: as §1
# Fuc(a1-4)GlcNAc = molecular target: Fuc(a1-4)GlcNAc
# Procedure, shortened: as §1
# [7] = molecular target: Gal(a1-3)[Gal(a1-4)]Gal(b1-4)GlcNAc
# Procedure, shortened: as §1
# Gal(a1-4)Gal(b1-4)GlcNAc = molecular target: Gal(a1-4)Gal(b1-4)GlcNAc
# Procedure, shortened: as §1
# Gal(a1-6)Glc = molecular target: Gal(a1-6)Glc
# Procedure, shortened: as §1
# Gal(b1-2)Gal = molecular target: Gal(b1-2)Gal
# Procedure, shortened: as §1
# Gal(b1-3)GlcNAc = molecular target: Gal(b1-3)GlcNAc
# Procedure, shortened: as §1
# [8] = molecular target: Gal(b1-3)GlcNAc(a1-3)Gal(b1-4)GlcNAc
# Procedure, shortened: as §1
# Gal(b1-3)GlcNAc(b1-2)Man = molecular target: Gal(b1-3)GlcNAc(b1-2)Man
# Procedure, shortened: as §1
# [9] = molecular target: Gal(b1-3)GlcNAc(b1-3)Gal(b1-4)Glc
# Procedure, shortened: as §1
# [10] = molecular target: Gal(b1-3)GlcNAc(b1-3)GalNAc
# Procedure, shortened: as §1
# [11] = molecular target: Gal(b1-4)GlcNAc(b1-2)[Gal(b1-4)GlcNAc(b1-6)]Man(a1-6)[GlcNAc(b1-4)][Gal(b1-4)GlcNAc(b1-2)Man(a1-3)]Man(b1-4)GlcNAc(b1-4)GlcNAc
# Procedure, shortened: as §1
# [12] = molecular target: Gal(b1-4)GlcNAc(b1-3)Gal(b1-4)GlcNAc(b1-3)Gal(b1-4)GlcNAc(b1-2)Man(a1-3)[Gal(b1-4)GlcNAc(b1-3)Gal(b1-4)GlcNAc(b1-3)Gal(b1-4)GlcNAc(b1-2)Man(a1-6)]Man(b1-4)GlcNAc(b1-4)[Fuc(a1-6)]GlcNAc
# Procedure, shortened: as §1
# [13] = molecular target: Gal(b1-4)GlcNAc(b1-3)Gal(b1-4)GlcNAc(b1-3)Gal(b1-4)GlcNAc(b1-3)Gal(b1-4)GlcNAc(b1-3)Gal(b1-4)GlcNAc(b1-2)[Gal(b1-4)GlcNAc(b1-3)Gal(b1-4)GlcNAc(b1-3)Gal(b1-4)GlcNAc(b1-3)Gal(b1-4)GlcNAc(b1-3)Gal(b1-4)GlcNAc(b1-6)]Man(a1-6)[Gal(b1-4)GlcNAc(b1-3)Gal(b1-4)GlcNAc(b1-3)Gal(b1-4)GlcNAc(b1-3)Gal(b1-4)GlcNAc(b1-3)Gal(b1-4)GlcNAc(b1-2)Man(a1-3)]Man(b1-4)GlcNAc(b1-4)[Fuc(a1-6)]GlcNAc
# Procedure, shortened: as §1
# Gal3S(b1-3)GalNAc = molecular target: Gal3S(b1-3)GalNAc
# Procedure, shortened: as §1
# Gal3S(b1-4)Glc = molecular target: Gal3S(b1-4)Glc
# Procedure, shortened: as §1
# Gal3S4S(b1-4)GlcNAc = molecular target: Gal3S4S(b1-4)GlcNAc
# Procedure, shortened: as §1
# GalNAc(a1-3)GalNAc = molecular target: GalNAc(a1-3)GalNAc
# Procedure, shortened: as §1
# GalNAc(b1-4)GlcNAc = molecular target: GalNAc(b1-4)GlcNAc
# Procedure, shortened: as §1
# [14] = molecular target: GalNAc(b1-4)GlcNAc(b1-2)Man(a1-3)[GalNAc(b1-4)GlcNAc(b1-2)Man(a1-6)]Man(b1-4)GlcNAc(b1-4)GlcNAc
# Procedure, shortened: as §1
# GlcA(b1-3)GlcNAc = molecular target: GlcA(b1-3)GlcNAc
# Procedure, shortened: as §1
# [15] = molecular target: GlcNAc(a1-4)Gal(b1-4)GlcNAc(b1-3)Gal(b1-4)Glc
# Procedure, shortened: as §1
# [16] = molecular target: GlcNAc(b1-2)Man(a1-3)[GlcNAc(b1-4)][GlcNAc(b1-2)Man(a1-6)]Man(b1-4)GlcNAc(b1-4)[Fuc(a1-6)]GlcNAc
# Procedure, shortened: as §1
# [17] = molecular target: GlcNAc(b1-2)[GlcNAc(b1-4)]Man(a1-3)[GlcNAc(b1-4)][GlcNAc(b1-2)Man(a1-6)]Man(b1-4)GlcNAc(b1-4)GlcNAc
# Procedure, shortened: as §1
# [18] = molecular target: GlcNAc(b1-2)[GlcNAc(b1-4)]Man(a1-3)[GlcNAc(b1-4)][GlcNAc(b1-2)[GlcNAc(b1-6)]Man(a1-6)]Man(b1-4)GlcNAc(b1-4)GlcNAc
# Procedure, shortened: as §1
# [19] = molecular target: GlcNAc(b1-3)Gal(b1-4)GlcNAc(b1-2)Man(a1-3)[GlcNAc(b1-3)Gal(b1-4)GlcNAc(b1-2)Man(a1-6)]Man(b1-4)GlcNAc(b1-4)[Fuc(a1-6)]GlcNAc
# Procedure, shortened: as §1
# [20] = molecular target: GlcNAc(b1-3)Gal(b1-4)GlcNAc(b1-3)[GlcNAc(b1-3)Gal(b1-4)GlcNAc(b1-3)]GalNAc
# Procedure, shortened: as §1
# GlcNAc(b1-3)Man = molecular target: GlcNAc(b1-3)Man
# Procedure, shortened: as §1
# [21] = molecular target: GlcNAc(b1-4)GlcNAc(b1-4)GlcNAc(b1-4)GlcNAc(b1-4)GlcNAc
# Procedure, shortened: as §1
# [22] = molecular target: Man(a1-2)Man(a1-2)Man(a1-3)Man
# Procedure, shortened: as §1
# [23] = molecular target: Neu5Ac(a2-3)Gal(b1-3)GalNAc
# Procedure, shortened: as §1
# Neu5Ac(a2-3)Gal(b1-4)Glc = molecular target: Neu5Ac(a2-3)Gal(b1-4)Glc
# Procedure, shortened: as §1
# [24] = molecular target: Neu5Ac(a2-3)Gal(b1-4)GlcNAc(b1-3)Gal(b1-3)GlcNAc
# Procedure, shortened: as §1
# [25] = molecular target: Neu5Ac(a2-3)Gal(b1-4)GlcNAc(b1-3)Gal(b1-4)GlcNAc(b1-3)GalNAc
# Procedure, shortened: as §1
# [26] = molecular target: Neu5Ac(a2-3)Gal(b1-4)[Fuc(a1-3)]GlcNAc(b1-3)GalNAc
# Procedure, shortened: as §1
# Neu5Ac(a2-3)GalNAc = molecular target: Neu5Ac(a2-3)GalNAc
# Procedure, shortened: as §1
# Neu5Ac(a2-6)GalNAc = molecular target: Neu5Ac(a2-6)GalNAc
# Procedure, shortened: as §1
# [27] = molecular target: Neu5Ac(a2-8)Neu5Ac(a2-3)[Gal(b1-3)GalNAc(b1-4)]Gal(b1-4)Glc
# Procedure, shortened: as §1
# [28] = molecular target: Neu5Ac(a2-8)Neu5Gc(a2-3)Gal(b1-4)GlcNAc
# Procedure, shortened: as §1
# [29] = molecular target: Neu5Gc(a2-3)Gal(b1-3)[Fuc(a1-4)]GlcNAc
# Procedure, shortened: as §1
binder,measurement,setting,value
B1,glycan array binding signal (z-score),[1],0.285
same,glycan array binding signal (z-score),[2],-0.461
same,glycan array binding signal (z-score),[3],8.34
same,glycan array binding signal (z-score),[4],0.521
same,glycan array binding signal (z-score),[5],0.178
same,glycan array binding signal (z-score),[6],0.187
same,glycan array binding signal (z-score),Fuc(a1-4)GlcNAc,19.1
same,glycan array binding signal (z-score),[7],1.28
same,glycan array binding signal (z-score),Gal(a1-4)Gal(b1-4)GlcNAc,0.261
same,glycan array binding signal (z-score),Gal(a1-6)Glc,0.432
same,glycan array binding signal (z-score),Gal(b1-2)Gal,0.055
same,glycan array binding signal (z-score),Gal(b1-3)GlcNAc,0.061
same,glycan array binding signal (z-score),[8],0.217
same,glycan array binding signal (z-score),Gal(b1-3)GlcNAc(b1-2)Man,2.76
same,glycan array binding signal (z-score),[9],-0.437
same,glycan array binding signal (z-score),[10],0.029
same,glycan array binding signal (z-score),[11],-0.304
same,glycan array binding signal (z-score),[12],2.77
same,glycan array binding signal (z-score),[13],0.968
same,glycan array binding signal (z-score),Gal3S(b1-3)GalNAc,0.97
same,glycan array binding signal (z-score),Gal3S(b1-4)Glc,0.257
same,glycan array binding signal (z-score),Gal3S4S(b1-4)GlcNAc,0.201
same,glycan array binding signal (z-score),GalNAc(a1-3)GalNAc,1.35
same,glycan array binding signal (z-score),GalNAc(b1-4)GlcNAc,1.18
same,glycan array binding signal (z-score),[14],1.54
same,glycan array binding signal (z-score),GlcA(b1-3)GlcNAc,-0.486
same,glycan array binding signal (z-score),[15],0.185
same,glycan array binding signal (z-score),[16],-0.474
same,glycan array binding signal (z-score),[17],1.11
same,glycan array binding signal (z-score),[18],-0.391
same,glycan array binding signal (z-score),[19],0.083
same,glycan array binding signal (z-score),[20],0.148
same,glycan array binding signal (z-score),GlcNAc(b1-3)Man,-0.188
same,glycan array binding signal (z-score),[21],-0.452
same,glycan array binding signal (z-score),[22],-0.468
same,glycan array binding signal (z-score),[23],1.94
same,glycan array binding signal (z-score),Neu5Ac(a2-3)Gal(b1-4)Glc,0.997
same,glycan array binding signal (z-score),[24],0.117
same,glycan array binding signal (z-score),[25],-0.51
same,glycan array binding signal (z-score),[26],1.76
same,glycan array binding signal (z-score),Neu5Ac(a2-3)GalNAc,0.234
same,glycan array binding signal (z-score),Neu5Ac(a2-6)GalNAc,-0.36
same,glycan array binding signal (z-score),[27],-0.083
same,glycan array binding signal (z-score),[28],-0.21
same,glycan array binding signal (z-score),[29],-0.412
